In PubChem BioAssay one finds inhibition data, which are given here for 30 compounds.

The source made the active and inactive calls. Cut-off read from the data, not from the text of the source: active = inhibition above about 44%; inactive = the rest.

A word on the inhibition: it is the percentage by which the read-out fell short of the control.

The assay deals with Steroidogenic factor 1 (Homo sapiens) (UniProt Q13285). As to the kind of experiment: inverse agonism at SF1 nuclear receptor – cell-based, luminescence, high throughput, counter-screen for LRH-1 inverse agonist project (AID 651614).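 Note: cells cotransfected with StAR promoter reporter and SF1 expression vector; 0% = vehicle on cells with receptor and 100% = vehicle on cells lacking receptor.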 The conditions noted are these: cell-based SF1 luciferase reporter, at 3.6 µM, stronger effect = higher value. (In general: Counterscreens check selectivity or assay interference.)
Chain of Steroidogenic factor 1 (Homo sapiens) (Q13285 whole entry, looked up): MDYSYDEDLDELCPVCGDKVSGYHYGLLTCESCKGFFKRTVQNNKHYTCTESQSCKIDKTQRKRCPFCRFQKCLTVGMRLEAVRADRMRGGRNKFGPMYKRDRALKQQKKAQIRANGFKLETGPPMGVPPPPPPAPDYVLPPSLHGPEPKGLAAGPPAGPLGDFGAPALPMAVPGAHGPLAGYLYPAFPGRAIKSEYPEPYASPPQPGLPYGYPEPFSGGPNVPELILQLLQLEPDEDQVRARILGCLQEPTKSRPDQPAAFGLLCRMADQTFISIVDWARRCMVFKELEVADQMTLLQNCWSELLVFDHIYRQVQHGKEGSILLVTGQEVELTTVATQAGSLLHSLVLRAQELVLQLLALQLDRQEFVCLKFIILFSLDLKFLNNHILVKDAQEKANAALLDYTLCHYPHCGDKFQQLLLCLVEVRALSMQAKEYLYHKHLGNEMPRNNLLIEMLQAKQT
Consider `Cc1ccc(/C=C/c2ccc(N(C)C)cc2)[n+](C)c1`, for which the inhibition is 73% (active).

Take `CCCCCCCC[n+]1cccc2c3ccccc3ccc21`: the inhibition was 92.8% (active).

Take `N=c1c2c(-c3ccccc3)c(-c3ccccc3)n(Cc3ccccc3)c2ncn1CCO`: the inhibition was 73.1% (active).

Regarding `COc1ccc(Nc2ncnc3ccc(Br)cc23)c(OC)c1`, the inhibition is 79.2% (active).

As for `O=C(N/N=C/c1sc(N2CCOCC2)nc1-c1ccccc1)c1cccc(S(=O)(=O)N2CCOCC2)c1`, the inhibition is 85.7% (active).

For `OCC1OC(n2cnc3c(NCc4ccccc4O)ncnc32)C(O)C1O` (stereo not given), the inhibition is 90.3% (active).

Take `CCn1c(C)cc(C(=O)COC(=O)c2ccccc2[N+](=O)[O-])c1C`: the inhibition is 83.6% (active).

`CCC(C)(C)c1ccc(OCCCC[n+]2cccc(C)c2C)c(C(C)(C)CC)c1`: the inhibition is 85.2% (active).

For the compound `CC(C)(C)c1ccc(Oc2ccc(N)cc2)cc1`, the inhibition is 78.9% (active).

As for `COc1ccccc1C(=O)Nc1nc2ccccc2s1`, the inhibition was 88% (active).

In the case of `COc1cccc(/C=N/NC(=O)c2c(C)nc3ccc(Cl)cn23)c1O`, the inhibition is 88.4% (active).

As to `C=CCn1c(C)cc(C2=NNC(=NCC)SC2)c1C`, the inhibition was 79.8% (active).

`COc1cccc(Cn2c(NCc3cccnc3)nc3c2c(=O)n(C)c(=O)n3C)c1`: the inhibition was 50.3% (active).

As to `NC(=S)NN=Cc1nccc2c(C(F)(F)F)cccc12`, the inhibition was 93.2% (active).

As to `Cc1ccsc1C(=O)OCC(=O)c1cc(C)n(CC2CCCO2)c1C` (stereo not given), the inhibition is 61.6% (active).

For the compound `CC(C)CC(=NNC(=O)c1ccncc1)c1cc(Cl)ccc1O`, the inhibition was 92.5% (active).

Consider `CN(C)c1ccc(/C=C/c2ccc3c4ccccc4ccc3[n+]2-c2ccccc2)cc1`, for which the inhibition is 92.5% (active).

Turning to `Cc1cccn2c(=O)c3cc(C(=O)NCCN4CCOCC4)c(=N)n(Cc4ccc(F)cc4)c3nc12`, the inhibition was 61.6% (active).

For `O=C(Nc1ccon1)c1nc[nH]c1C(=O)NCc1ccccc1`, the inhibition was 51% (active).

As to `CC(=NNC(=S)Nc1cccc(C)c1)c1ccccn1`, the inhibition is 92.4% (active).

Regarding `Cc1[nH]c(=O)c(C(=O)/C=C/c2ccccc2)c2c1CCCC2`, the inhibition was 68.2% (active).

Take `COC(=O)C12OCC34C(CC5C(C)=C(O)C(=O)CC5(C)C3C(O)C1O)OC(=O)C(OC(=O)C=C(C)C)C24` (stereo not given): the inhibition is 98.5% (active).

Regarding `CCCCCCn1c2c(c(=N)c3c1CCC3)CCC2`, the inhibition is 91.7% (active).

In the case of `COc1ccc(CCNc2ncnc3c2oc2ccccc23)cc1OC`, the inhibition was 58.1% (active).

On to `O=C(c1ccccc1)c1c2c(cc3sc4ccccc4[n+]13)-c1cccc3cccc-2c13`, for which the inhibition was 75.1% (active).

For `OCCCNc1nccc(-c2cc(Nc3cccc(Cl)c3)ncn2)n1`, the inhibition is 96.5% (active).

With `O=c1c2ccccc2sc2ccc(C#CC3(O)CCCCC3)cc12`, the inhibition is 76.5% (active).

Turning to `COc1ccc(-c2oc3ccc(N4CCOCC4)cc3c2C#CCO)cc1`, the inhibition was 62% (active).

Take `CC[C@H]1CN2CCc3cc(OC)c(OC)cc3[C@@H]2C[C@@H]1C[C@H]1NCCc2cc(OC)c(OC)cc21`: the inhibition was 97.7% (active).

As to `CC(=O)NC(c1ccc(Cl)cc1)c1ccc2cccnc2c1O` (stereo not given), the inhibition was 91.2% (active).
